In all, about 25,000 sequences were measured (“ln(normalized median fluorescence intensity)”: median about 9.7, highest 2% from about 11 on). Shown is part of a subset that was picked to be rich in the highest values.

For this test, the system named is PfAP2-HC AP2 domain (GST-tagged). Nature of the test: gcPBM binding intensity (ln(normalized median fluorescence intensity)); higher = stronger DNA binding. An outline of the steps:
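The binding buffer was 1× PBS containing 1% milk, 0.2 mg/ml BSA, 0.5% salmon testes DNA and 0.03% Triton X-100. In it, GST-tagged P. falciparum DNA-binding domains expressed in E. coli were applied for 1 h to an Agilent 4 × 180k array of primer-extended double-stranded 36-bp intergenic genomic probes plus negative controls. Binding intensity, read with Alexa488 anti-GST antibody and a 488 nm scan, is the highest Masliner-normalised natural-log median intensity across replicate spots of either probe orientation.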
“TTTAATCAAATTAAAAGTACAGAATTGTTCATGTAG [XGTACX_site1229]”: the “gcPBM binding intensity (ln)” value is 9.53. The figure for “AAAAAAAAAAAAGAAACACACATATATATATATATA [CACACA_site140]” is 9.68; for “ATAGTATAACAGCAATGTACACATATTTGTGTATAT [XGTACX_site7899]” it is 10; for “AAAAAAAAATTAAAAACACACATATATATATATATA [CACACA_site1580]” it is 9.73. Take “CATACATACAAACACACACACATATAAATACATACA [CACACA_site4625]”: the “gcPBM binding intensity (ln)” value amounted to 11.2. With “TATATATACATATACACACACACACCCATATATATA [CACACA_site2246]”, the “gcPBM binding intensity (ln)” value stood at 11.1.

Take “GTTACACCAACAAACACACACACACCGACACCCAAA [CACACA_site5361]”: the “gcPBM binding intensity (ln)” value was 10.6. The figure for “ATTAAACATACATATACACACACACCCACCCACCCA [CACACA_site8057]” is 11. Consider “ATAAAAAAAAGAAAAACACACACATATATATATATA [CACACA_site8243]”, for which the “gcPBM binding intensity (ln)” value came to 10.4. For the sequence “TACATATAAAAGTACACACACACACCCATATATATA [CACACA_site941]”, the “gcPBM binding intensity (ln)” value is 11.

For “CCCACTAAAAAACACACACACACACCCATATATATA [CACACA_site6140]”, the “gcPBM binding intensity (ln)” value was found to be 11. The figure for “AAAAAAAAAAAAAAAACACACATACCCATATATTTT [CACACA_site6013]” is 9.85; for “TATATATATATATACACACACACACCCCAAAGCGTA [CACACA_site64]” it is 11.1; for “AAAAAAAACAGACACATACACACAAAAATGTTATAA [CACACA_site82]” it is 10.9. In the case of “TATATATATAAATACACACACACACCCCAAAGCGTA [CACACA_site4211]” it was 10.6. The figure for “AAAAAAAAAATACATACACACACACCCACCCATATA [CACACA_site9187]” is 10.5; for “CACAAGAAAGTTCACACACACACATATATATATATA [CACACA_site6009]” it is 10.1; for “TTCATTTTCATATATTGTACAAAATTTTATAAGGTT [XGTACX_site4522]” it is 9.58.

As to “TTTTAATTAAAACACACACACACATATATATATATA [CACACA_site2291]”, the “gcPBM binding intensity (ln)” value came out at 10.6. In the case of “TATTATATTTATTTATGTACACATATACTTAAATAA [XGTACX_site1355]” it was 9.69; in that of “AAATTAATAAGTCACACACACATATATAATATATAT [CACACA_site799]”, 10.4. In the case of “ATACATTCAATGAAATGTACGTTTATTTACAGAAGA [XGTACX_site2999]” it was 9.6; in that of “ATTAAATACATTAACACACACACAAATATGTACATA [CACACA_site7372]”, 11. In the case of “AATAAAATAAAATACACACATACATACATACAAATG [CACACA_site2438]” it was 11.2; in that of “TAACCTAAAATAACTACACACACATAAAAAAAAAAA [CACACA_site8807]”, 11.2. With “ATGTGTATATGTTAATGTACAAATTTTGAAAATGCC [XGTACX_site2685]”, the “gcPBM binding intensity (ln)” value was 9.86. In the case of “TACATGTATAAATAAGCACACATGTGGATATGTACA [CACACA_site93]” it was 10; in that of “AAAAAACAGACATACACACACACACGGATATTTATA [CACACA_site7570]”, 11.4. For the sequence “TATATTATCAAAATGGTGCAATAATTTCTATATTAT [GTGCAC_site9772]”, the “gcPBM binding intensity (ln)” value was 9.49. In the case of “TTTCAATAATAAAAAACACACACAAAAAAAAATAAT [CACACA_site8905]” it was 11; in that of “ATATATATATATATGTGTACTAATAAGGTTAAATAA [XGTACX_site1535]”, 9.85.

For “AATAAAAAAGAATATACACACATAAATATAAAATAT [CACACA_site683]”, the “gcPBM binding intensity (ln)” value amounted to 10.

Consider “TATATATATATATACACACACACACCGATATATATA [CACACA_site8813]”, for which the “gcPBM binding intensity (ln)” value was 10.5. The figure for “AAATATAAATGGTAATACACATACACACACACATAC [XGTACX_negctrl_site459]” is 10.5; for “AATTATATATTATAATGTACATATATATAACTATAC [XGTACX_site1865]” it is 9.67; for “GATATGTACTAATACACACACATATATATATATATA [CACACA_site1022]” it is 10.2.

Regarding “GTAATATGTATCCATACACACATACAGTTTATTTGC [CACACA_site6540]”, the “gcPBM binding intensity (ln)” value came to 9.96. For the sequence “GAAAATAAAAAATATGAACACACATATATAACAAAA [CACACA_site7975]”, the “gcPBM binding intensity (ln)” value came out at 10.5. As for “TATACAGATGGACACACACACATAAATAAATATATA [CACACA_site4863]”, the “gcPBM binding intensity (ln)” value was 10.4. Regarding “CACACTTTATAATGTTGTACGATACATTATACCAAA [XGTACX_site941]”, the “gcPBM binding intensity (ln)” value is 9.67.

Regarding “TAAACACCCATATAAACACACATACATACATACATA [CACACA_site5383]”, the “gcPBM binding intensity (ln)” value is 10.4. The figure for “GTGATTAATATATACACACATACATATATATATATA [CACACA_site2817]” is 9.81. With “AAATATAAATATACTCGTACATATATATATATATAT [XGTACX_site6940]”, the “gcPBM binding intensity (ln)” value turned out to be 9.72. In the case of “TAAACATTTTTGCACGCACACAAAAAAAAAATAAAA [CACACA_site167]” it was 10.3; in that of “TACAGATACAGATACACACACACACCGAAATAAATA [CACACA_site4865]”, 11; in that of “TTATGTTGTAAATACACACATACATATACATACACA [CACACA_site733]”, 9.91. In the case of “TTATACTAAATGAACACACACACATCTATATTTATA [CACACA_site6199]” it was 10.3. In the case of “ATTCTTTTAAACAGTACACACACACCGATATATATA [CACACA_site8213]” it was 10.7; in that of “ATTTCATAAATTAAACGTACATAATACACACACATG [XGTACX_site4155]”, 11.

For “TAATTATATAAATACACACACATACACCCAAATAAA [CACACA_site5819]”, the “gcPBM binding intensity (ln)” value was determined as 11.1. The figure for “TTATAAAATGGGCAAACACACACAAAAAAAAGATAT [CACACA_site8476]” is 10.9. In the case of “AAAGGATATAGACACACACACACATATATATATATA [CACACA_site2200]” it was 11.4; in that of “CAGGCGTGAAATATACGTACACACATTATTTATATT [XGTACX_site5337]”, 9.94; in that of “TACATATATATATACACACATACATATATATACGCA [CACACA_site792]”, 9.85. In the case of “GGAATAATATAAAACACACACATAAATATAAATATA [CACACA_site3376]” it was 10.7. As to “TCATAGTATAGACACACACACACACGCATATAAATA [CACACA_site6915]”, the “gcPBM binding intensity (ln)” value was determined as 10.5. The figure for “AAAAAAAACAGACACACACACAAATATATAAAAATA [CACACA_site1172]” is 10.6; for “AAGTTTTATATTTATTAAATTTTTTTTTTTCCTTTT [XGTACX_negctrl_site184]” it is 9.2; for “ATTTATTATATATAGTGTACGTTCTTAATTATAATT [XGTACX_site7480]” it is 9.69. In the case of “ATAAATGACAGACACACACACAAAAAAAAAAAACAA [CACACA_site2626]” it was 11.5; in that of “TGCAAGGAACAACACACACACACATAAATGTATATA [CACACA_site8149]”, 11.4. The figure for “CGCACAAAAATATACACACACACATATATATTTATT [CACACA_site3645]” is 10.4. Regarding “AACATACATAAACACACACACACACCCACAGAGACA [CACACA_site4430]”, the “gcPBM binding intensity (ln)” value stood at 11. In the case of “AAAAAACACAGACACACACACATATACATACATACA [CACACA_site2666]” it was 10.7. The figure for “TATTTATATAGACACACACACATATATTTATATTTT [CACACA_site7240]” is 10.4. Take “TACACCAAAAAAAAACGTACAAAATCCCACCCAGAC [XGTACX_site4622]”: the “gcPBM binding intensity (ln)” value was 11.1.

As for “AAAAAAAACGAACACACACACATTCAATATAAAACA [CACACA_site6170]”, the “gcPBM binding intensity (ln)” value worked out at 10.5.

Regarding “AAAAAAATGAAACACACACACACATATATATATATA [CACACA_site1043]”, the “gcPBM binding intensity (ln)” value worked out at 10.4.

For “TCATATATTCAAAAATTTAAAGTTAATAAAACTTGA [CACACA_negctrl_site1546]”, the “gcPBM binding intensity (ln)” value was determined as 9.06. As for “ATATCTAAATATATTACACACAGATATCTTCCTATA [CACACA_site3701]”, the “gcPBM binding intensity (ln)” value was determined as 9.87.

On to “AAAAAATTATATAAATGTACATTTTGGCTAGACATG [XGTACX_site5977]”, for which the “gcPBM binding intensity (ln)” value amounted to 9.71. For the sequence “TTAAAATATACATAAACACACACAAAACGTTTAAGA [CACACA_site8267]”, the “gcPBM binding intensity (ln)” value stood at 10.4. The figure for “TATAAATAAAAACACACACACATATATATATATATA [CACACA_site2319]” is 10.4; for “TATATATAAAAACACACACACACACCCTATAATTAT [CACACA_site4063]” it is 11.3; for “TACTTACCAAAATACACACACACACCCAATATATAA [CACACA_site1871]” it is 10.5. The figure for “TTATAAATAAAAAATACACACATATATATATATATA [CACACA_site207]” is 9.57; for “CACAGACACGGACACACACACACACCCACATATATA [CACACA_site4355]” it is 11.5. Consider “AAATATGTCAAATATACACACATAATAAATATAATA [CACACA_site2310]”, for which the “gcPBM binding intensity (ln)” value worked out at 9.99. The figure for “TATACAGATATATATACACACATATATATAAATACA [CACACA_site4383]” is 9.97.

With “TATATATAGAAACACACACACATATATATATATATA [CACACA_site773]”, the “gcPBM binding intensity (ln)” value turned out to be 10.5. As for “TTAAATAAAATAAAAACATGCACACTTTATTTTTTT [TGCATGCA_site719]”, the “gcPBM binding intensity (ln)” value stood at 9.74. In the case of “TATATACACATATATAAACACACAAAAAAAAAAAAA [CACACA_site8626]”, the “gcPBM binding intensity (ln)” value was 9.82. “AAAAACCATTGGCACACACACATAATATATAATATA [CACACA_site4903]”: the “gcPBM binding intensity (ln)” value is 11.4. The figure for “TATCCTAATGCTACCACACACACAAAAACAAATAAT [CACACA_site2609]” is 10.7; for “AAAAAACAAAAACACACACACACATATATATATATA [CACACA_site3654]” it is 10.9. The figure for “TACAAAATGGGGAACACACACATATATAAATAAATA [CACACA_site7751]” is 11.1; for “TTTTTGTAATGACACACACACAAACAGAAAAAATAA [CACACA_site7062]” it is 10.2. Take “TACCCACTAAAATACACACACACACCCACATATATA [CACACA_site6141]”: the “gcPBM binding intensity (ln)” value worked out at 10.4.

“AATACTTACCAAAATACACACACACCCAAAATATAT [CACACA_site8559]”: the “gcPBM binding intensity (ln)” value was determined as 10.3.

Values taken from the supplement of paper PMC11417369.
